Calls of active or inactive are those of the source. Rule for the calls: active = hit-call score of the fitted dose curve at least 0.9, where 1 is the maximum; inactive = score below 0.9.
Experiment: ATG_PXRE_CIS: Attagene CIS-FACTORIAL HepG2 Assay for human Pregnane X Receptor Element (PXRE) (AID 2282957)
Conditions: HepG2 Attagene CIS-FACTORIAL PXRE reporter, mRNA; actives raise or lower the signal
Summary of the method: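 Cells: HepG2, transiently transfected reporter units under cis promoter control. Exposure: 24 h. Detection: reporter mRNA via RT-PCR/CE fluorescence; bidirectional fitting, DMSO-referenced.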

AC50, active:
O=C1CCCCCCCCCCCCCC1 9.14 µM
CCCCCCC(O)CCCCCCCCCCC(=O)OC (stereo not given) 27.5 µM
CC/C=C\CC/C=C/C(OCC)OCC 4.02 µM
C=CCOCC(CC)(CO)COCC=C 47.1 µM
CCO[Si](CCCN)(OCC)OCC 100 µM
CCC(=O)OCc1ccc(OC)cc1 29.7 µM
C=C1CC[C@H]2C[C@@H]1C2(C)C 11.5 µM
COC(=O)[C@]1(C)CCC[C@@]2(C)[C@H]1CC=C1C=C(C(C)C)CC[C@@H]12 3.48 µM
Cc1cc2nc3c(=O)[nH]c(=O)nc-3n(C[C@H](O)[C@H](O)[C@H](O)CO)c2cc1C 47.2 µM
Cc1cc(-n2nc3ccc(Cl)cc3n2)c(O)c(C(C)(C)C)c1 2.86 µM
O=C(OCc1ccccc1)c1ccccc1 26.4 µM
CCCCCCC1CCCC(=O)O1 (stereo not given) 37.5 µM
Oc1cccc2ccccc12 5.66 µM
Oc1ccc(Oc2ccccc2)cc1 26.4 µM
CNC[C@H](O)[C@@H](O)[C@H](O)[C@H](O)CO 26 µM
CN(C)c1ccc(C(c2ccccc2)c2ccc(N(C)C)cc2)cc1 3.06 µM
CC[N+](CC)(CC(=O)Nc1c(C)cccc1C)Cc1ccccc1 (tested in a mixture with another compound) 21.8 µM

outcome, inactive:
COC(=O)c1ccccc1
O=C(O)/C=C/C(=O)O
CCCCCCC1CCC(=O)O1 (stereo not given)
O=[N+]([O-])c1ccccc1C(F)(F)F
NC(=O)c1ccc(N)cc1
CC(=O)Nc1c(I)c(NC(C)=O)c(I)c(C(=O)O)c1I
C=CN1CCCCCC1=O
CC(=O)CCc1ccccc1
c1ccc2c(c1)Oc1ccccc1S2
CCCCCC[C@@H](O)C/C=C\CCCCCCCC(=O)O

Experiment: ATG_PPRE_CIS: Attagene CIS-FACTORIAL HepG2 Assay for human Peroxisome Proliferator-activated Response Element (PPRE) (AID 2282958)
Conditions: HepG2 PPRE cis-element reporter, Attagene transcription factor profiling; actives raise or lower the signal
Summary of the method: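 HepG2, transient MRTU transfection (cis promoter elements, endogenous TFs). 24 h dosing. RNA → oligo(dT) RT → PCR → 6-FAM primer extension → HpaI digest → CE. Bidirectional fit vs DMSO.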

outcome, inactive:
CNC(=C[N+](=O)[O-])NCCSCc1csc(CN(C)C)n1
CCCC(=O)OC/C=C(\C)CCC=C(C)C
COC(=O)c1ccccc1
O=S(=O)(O)c1cccc2ccccc12
CCO[Si](CCCN)(OCC)OCC
CCCCCCC1CCC(=O)O1 (stereo not given)
O=[N+]([O-])c1ccccc1C(F)(F)F
C=C1CC[C@H]2C[C@@H]1C2(C)C
CCCCCC1CCCC(=O)O1 (stereo not given)
O=C(OCc1ccccc1)c1ccccc1

AC50, active:
Oc1ccc(Oc2ccccc2)cc1 48 µM
CCCCCC[C@@H](O)C/C=C\CCCCCCCC(=O)O 45.7 µM

Experiment: ATG_RORE_CIS: Attagene CIS-FACTORIAL HepG2 Assay for human RAR-related Orphan Receptor Element (RORE) (AID 2282959)
Conditions: HepG2 Attagene cis-factorial RORE reporter, mRNA; actives raise or lower the signal
Summary of the method: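 Transient MRTU transfection of human HepG2 liver cells (FuGene 6); 24 h compound exposure; TriZol RNA, oligo(dT) RT, PCR, FAM labeling, HpaI cut, CE fragment analysis. DMSO = negative control/baseline.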

outcome, inactive:
CNC(=C[N+](=O)[O-])NCCSCc1csc(CN(C)C)n1
O=C1CCCCCCCCCCCCCC1
COC(=O)c1ccccc1
O=S(=O)(O)c1cccc2ccccc12
CC/C=C\CC/C=C/C(OCC)OCC
CN1CCCC1
CCO[Si](CCCN)(OCC)OCC
CCCCCCC1CCC(=O)O1 (stereo not given)
O=[N+]([O-])c1ccccc1C(F)(F)F
CCc1cc(C(N)=S)ccn1
COc1cccc(OC)c1C(=O)O
COC(=O)[C@]1(C)CCC[C@@]2(C)[C@H]1CC=C1C=C(C(C)C)CC[C@@H]12
Cc1cc2nc3c(=O)[nH]c(=O)nc-3n(C[C@H](O)[C@H](O)[C@H](O)CO)c2cc1C
O=C(OCc1ccccc1)c1ccccc1
c1ccc(CNc2ncnc3nc[nH]c23)cc1
CC(=O)Nc1c(I)c(NC(C)=O)c(I)c(C(=O)O)c1I
CC(C)=CCOC(=O)c1ccccc1
Oc1cccc2ccccc12
C=CN1CCCCCC1=O
CC(=O)CCc1ccccc1

AC50, active:
CCCCCCC(O)CCCCCCCCCCC(=O)OC (stereo not given) 21.8 µM
CCCCCC[C@@H](O)C/C=C\CCCCCCCC(=O)O 100 µM

Experiment: ATG_Sox_CIS: Attagene CIS-FACTORIAL HepG2 Assay for human SRY-box transcription factor (SOX) (AID 2282960)
Conditions: HepG2 Attagene cis-factorial SOX reporter, mRNA; actives raise or lower the signal
Summary of the method: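 Endogenous factor activity in human liver HepG2 cells carrying transfected cis-regulated reporter units. RNA taken 24 h post-dose, reverse-transcribed, PCR-amplified and sized by capillary electrophoresis. Gain or loss of signal fitted relative to DMSO.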

outcome, inactive:
CNC(=C[N+](=O)[O-])NCCSCc1csc(CN(C)C)n1
O=C1CCCCCCCCCCCCCC1
CCCC(=O)OC/C=C(\C)CCC=C(C)C
CCCCCCC(O)CCCCCCCCCCC(=O)OC (stereo not given)
COC(=O)c1ccccc1
O=C(O)/C=C/C(=O)O
O=S(=O)(O)c1cccc2ccccc12
C/C=C(\C)C(=O)OCC/C=C\CC
C=CCOCC(CC)(CO)COCC=C
CN1CCCC1
CCO[Si](CCCN)(OCC)OCC
CCCCCCC1CCC(=O)O1 (stereo not given)
O=[N+]([O-])c1ccccc1C(F)(F)F
CCC(=O)OCc1ccc(OC)cc1
CCc1cc(C(N)=S)ccn1
CCC(C)=NO
COc1cccc(OC)c1C(=O)O
C=C1CC[C@H]2C[C@@H]1C2(C)C
CCCCCC1CCCC(=O)O1 (stereo not given)
COC(=O)[C@]1(C)CCC[C@@]2(C)[C@H]1CC=C1C=C(C(C)C)CC[C@@H]12
Cc1cc2nc3c(=O)[nH]c(=O)nc-3n(C[C@H](O)[C@H](O)[C@H](O)CO)c2cc1C
Cc1cc(-n2nc3ccc(Cl)cc3n2)c(O)c(C(C)(C)C)c1
O=C(OCc1ccccc1)c1ccccc1
CCCCCCC1CCCC(=O)O1 (stereo not given)
c1ccc(CNc2ncnc3nc[nH]c23)cc1
NC(=O)c1ccc(N)cc1
CC(=O)Nc1c(I)c(NC(C)=O)c(I)c(C(=O)O)c1I
CC(C)=CCOC(=O)c1ccccc1
CC(C)(C)NC(=O)[C@@H]1CN(Cc2cccnc2)CCN1C[C@@H](O)C[C@@H](Cc1ccccc1)C(=O)N[C@H]1c2ccccc2C[C@H]1O
Oc1cccc2ccccc12
C=CN1CCCCCC1=O
Oc1ccc(Oc2ccccc2)cc1
CC(=O)CCc1ccccc1
CNC[C@H](O)[C@@H](O)[C@H](O)[C@H](O)CO
CN(C)c1ccc(C(c2ccccc2)c2ccc(N(C)C)cc2)cc1
c1ccc2c(c1)Oc1ccccc1S2
CCCCCC[C@@H](O)C/C=C\CCCCCCCC(=O)O
CC[N+](CC)(CC(=O)Nc1c(C)cccc1C)Cc1ccccc1 (tested in a mixture with another compound)

AC50, active:
CC/C=C\CC/C=C/C(OCC)OCC 147 µM
